Shiga toxin inh = Shiga toxin inhibition; 290,000 tested, 9.2% active; inhibition, % at 38.7 µM; Vero cells, Shiga toxin protein synthesis inhibition reporter; AID 2315; in the data active = inhibition mostly above about 28%, no sharp cut-off; inactive = mostly below about 43%; note: 0% is about no effect
CHX counter = counter-screen hit for Shiga toxin inhibitors, cycloheximide; 300,000 tested, 12% active; cell reporter, cycloheximide protein synthesis inhibition counterscreen; max response, %; in the data active = max response mostly above about 13%, no sharp cut-off; inactive = mostly below about 14%; note: read at 38.3 µM for the half of the compounds with a filed dose; 0% is about no effect
Sm TGR block = S. mansoni TGR enzyme inhibition; Q962Y6; purified TGR, DTNB reduction, TNB absorbance 405 nm; Potency, µM (doses to about 114 µM), for inactives: at the highest dose activity change, negative = inhibition, most hits filed as inhibitors; 360,000 tested, 3% active; AID 485364; active = well fitted inhibition curve with a large enough effect; inconclusive = small, poorly fitted or top-dose-only effect; inactive = no such curve, though single readings can be large or run the other way; note: potency is the fitted concentration of half-maximal effect; % is set by controls: 0 for no effect and ±100 for the full control effect; nearly all actives have a fitted effect of over 60% in size
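TGR 20 nM + NADPH 100 uM (dispensed conc.), cpd preinc 15 min RT; start with NADPH (500 uM addition) then DTNB (15 mM addition). Kinetic TNB absorbance, 405 nm filter. Four-parameter Hill fit across titration.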
FMDV antiviral = foot and mouth disease virus antiviral activity. FMDV antiviral cell-based qHTS. Potency, µM (titrated, usually from 57.9 µM), without a hit: at the highest dose activity change, negative = inhibition, actives largely listed as inhibitors. 410,000 tested, 1.2% active; calls by dose curve; tested in HEK293T cells; note: read-out not given here; potency is the fitted concentration of half-maximal effect; % is set by controls: 0 for no effect and ±100 for the full control effect; nearly all actives have a fitted effect of over 45% in size
Numbers without * were called inactive; ? = inconclusive; . = no result shown; [ ] = another dose, or the depositor's remark. The list is not random: actives were taken first. Their share in the collection is about 12%.

SMILES	Shiga toxin inh	CHX counter	Sm TGR block	FMDV antiviral
O=C(C1COc2ccccc2O1)N(Cc1cccnc1)c1nc2ccc(Cl)cc2s1 (centres undefined)	.	.	0%	12%
CC(C)(C)c1cc(-c2ccccc2)n[nH]1	34	15*	2%	21%
COCCn1c(=O)c(-c2ccc(Cl)cc2)nc2cnc(N(C)C)nc21	.	.	.	10%
O=C(NCCC1=CCCCC1)C1COc2ccccc2O1 (centres undefined)	54*	20*	-34%	12%
CCOc1ccc(OCC)c(NC(=O)CN(C)S(=O)(=O)c2ccc3[nH]c(=O)oc3c2)c1	.	.	-1%	-32%
CC(=O)Nc1ccc(C(=O)Nc2cc(C)on2)cc1	44*	32*	1%	46%
COCCN1Cc2cccc(C(=O)Nc3cccc(-c4nc5ccccc5[nH]4)c3)c2C1=O	105	48*	9%	-12%
CCOC(=O)C1=C(C)C(c2ccc(OC)cc2)NC(=S)N1 (centres undefined)	17	5	-11%	-21%
CCCCn1nnc(NC(=S)NC(=O)c2cccs2)n1	115*	28*	?	41%
CCOc1ccc(C2C=C(c3ccccc3)Nc3ncnn32)cc1 (centres undefined)	27	-2	79µM*	.
COc1ccc(NC(=O)c2nc(-c3ccc(C)cc3)n3c2CCCCC3)cc1	.	.	-11%	-1%
COC(=O)c1ccc(OCC(=O)NC2CCCCCC2)cc1	39*	25	-17%	-7%
CCN1CCN(c2nc3ccccc3s2)CC1	77*	33*	4%	25%
O=C(O)CCc1ccc(-c2ccccc2)n1NC(=O)c1ccco1	-9	7	?	-9%
COc1ccc(C(C)(C)C)cc1NC(=O)c1ccc2ncsc2c1	72*	27*	-1%	-13%
N[C@@H](CCC(=O)N[C@@H](CS)C(=O)NCC(=O)O)C(=O)O	.	.	.	-6%
COc1ccc(-c2csc(NC(=O)CCS(=O)(=O)c3ccccc3)n2)c(OC)c1	14	2	14µM*	-8%
Cc1cccc(NC(=O)c2ccc(-n3cccn3)c([N+](=O)[O-])c2)c1	49	32*	40µM*	-13%
CC(=O)Nc1ccc2c(c1)OCCO2	-2	0	9%	2%
O=C(O)c1cccc(NC(=O)c2cc(NC(=O)c3ccccc3)cc(NC(=O)c3ccccc3)c2)c1	-11	-5	-1%	45%
CCC(=O)N1CCN(c2ccc(NC(=O)COc3cccc(C)c3C)cc2)CC1	-1	-1	-7%	-27%
CCCc1cc(=O)n2[nH]c(-c3ccc(Br)cc3)cc2n1	14*	38*	-15%	-9%
CCC(=O)N1CCc2cc(Br)cc(S(=O)(=O)CCC(=O)N3CCN(c4ccccc4F)CC3)c21	.	.	-13%	16%
COc1ccc(/C=N/Nc2nc3ccccc3[nH]2)cc1OC	73*	32*	0%	-17%
CCOC(=O)c1cc2ccc3ccccc3c2oc1=O	4	3	0%	2%
SMILES	Shiga toxin inh	CHX counter	Sm TGR block	FMDV antiviral
COc1ccc(C(=O)Nc2nnc(C)s2)cc1	.	.	-7%	31%
Cc1cccc(N=N/C(=C\O)C(=O)c2cccs2)c1	93*	35*	-4%	?
O=S(=O)(c1ccccc1)c1nc(-c2cccs2)oc1NCCCn1ccnc1	-6	0	?	10%
Cc1cc(C)c2c(-n3cccc3)c(C(=O)NCCc3ccc(Cl)cc3)sc2n1	.	.	3%	-29%
CC1=C(c2ccc(C)cc2)S(=O)(=O)N(Cc2ccc(C(=O)Nc3ccc(C)c(F)c3)cc2)C1=O	.	.	1%	?
Cc1ccc(NC2=CC(=O)CC(c3ccco3)C2)c(N)c1 (centres undefined)	79*	37*	0%	11%
Cc1ccc(OCc2ccc(C(=O)Nc3nccs3)o2)cc1C	47	25*	2%	24%
CCOc1ccccc1CNC(=O)CCc1cn(Cc2ccc(Cl)cc2)c2ccccc12	.	.	3%	-21%
COc1ccc2cc(CNCc3ccccc3C(F)(F)F)c(N3CCCC(CO)C3)nc2c1 (centres undefined)	.	.	.	11%
COc1ccc(NC(C)=O)cc1S(=O)(=O)N1CCn2cccc2C1C (centres undefined)	.	.	25µM*	-6%
Cc1cc2c(cc1S(=O)(=O)Nc1cccc(C#N)c1)OCC(=O)N2	.	.	6%	54%
O=[N+]([O-])c1ccc(NCc2ccccn2)nc1	47*	16*	1%	28%
CCN(CC)S(=O)(=O)c1ccc(C(=O)NCC(c2cccs2)N2CCOCC2)cc1 (centres undefined)	-9	1	-8%	.
O=C(Cc1cccs1)NCc1ccc(Cl)cc1Cl	104*	42*	77%	18%
Cc1cc2c(c(C)c1Cl)C(c1ccc3c(c1)OCO3)CC(c1ccccc1)O2 (centres undefined)	28	14	.	.
CC#CCN(Cc1ccco1)C(=O)C1CCC(=O)N(Cc2ccccc2F)C1 (centres undefined)	29	32*	-27%	20%
CC[C@H](C)[C@@H]1NC(=O)[C@H]([C@@H](C)CC)NC(=O)[C@@H](CC(C)C)NC(=O)[C@H](Cc2ccccc2)NC(=O)[C@H](Cc2ccccc2)NC(=O)[C@@H]2CCCN2C(=O)[C@@H]2CCCN2C(=O)[C@H](C(C)C)NC(=O)[C@H](CC(C)C)NC1=O	.	.	.	-10%
Cc1ccc(C(=O)CC(=O)c2ccc(C(C)(C)C)cc2)cc1	6	8	0%	28%
CC(C)Cc1nc2cc(NS(=O)(=O)N(C)C)cc(C(=O)N3CCOc4ccccc4C3)c2n1C	.	.	.	-6%
c1ccc(-n2ncc3c(NCc4ccc5c(c4)OCO5)ncnc32)cc1	42*	20*	-7%	77%
Cc1cccc(NC(=O)c2cc3c(s2)-c2c(C)cccc2OC3)n1	16	10*	1%	16%
CC(C)(C)c1ccc(OCc2ccc(C(=O)NCc3cccnc3)o2)cc1	176*	45*	3%	-13%
CCC(C)(C)NC(=O)/C=C/c1cccs1	12	11*	-1%	23%
CCN1C(=O)/C(=C/c2ccc(N(CC)CC)cc2OC)C(=O)NC1=S	12	-2	.	35µM*
COC(=O)CC1Oc2ccc(C)cc2-n2cc(-c3ccc(C)cc3)nc21 (centres undefined)	.	.	9%	-16%
SMILES	Shiga toxin inh	CHX counter	Sm TGR block	FMDV antiviral
O=C(CC1C(=O)NCCN1Cc1ccccc1C(F)(F)F)NC1CCCCC1 (centres undefined)	-5	-3	40µM*	-2%
COc1ccc(NC(=O)c2cccc3ccccc23)cc1	21	20*	89µM*	17%
Clc1ccc2nc(N3CCCCC3)sc2c1	82*	39*	2%	11%
Cc1ccc2nc(-c3ccc(NC(=O)CCS(=O)(=O)c4ccccc4)cc3)sc2c1	65*	47*	5%	?
CCS(=O)(=O)N1Cc2ccccc2CC1C(=O)Nc1nnc(SCc2ccc(C#N)cc2)s1 (centres undefined)	5	-2	-4%	-28%
CN(Cc1ccccc1)C(=O)c1cccc(NC(=O)Cc2ccc(NC(=O)C3CCN(C(=O)CCc4ccccc4)CC3)cc2)c1	.	.	.	18µM*

Screening results from PubChem.
